Experimental data as given in PubChem BioAssay AID2314 (National Center for Advancing Translational Sciences (NCATS), 2010).
The whole screen tested about 300,000 compounds, of which about 37,000 (12%) were called active. No stated cut-off is given here; in the data, active means max response mostly above about 13% (no sharp cut-off); inactive means mostly below about 14%. The entries come from a sample that favours actives as a whole.

Experiment: Cycloheximide Counterscreen for Small Molecule Inhibitors of Shiga Toxin; further: read at 38.3 µM for the half of the compounds with a filed dose; 0% is about no effect
Details: cell reporter, cycloheximide protein synthesis inhibition counterscreen; hits give high values

SMILES	max response
Cc1cccc(N(C(=O)Cn2nnc(-c3ccc(C)o3)n2)C(C(=O)NC2CCCC2)c2ccncc2)c1 (centres undefined)	1.36% (inactive)
COc1ccc(N2CC(C(=O)N[C@@H](C)C(=O)N3CCCCC3)CC2=O)cc1 (some centres undefined)	-0.721% (inactive)
COc1cccc(NC(=O)c2ccc(S(=O)(=O)N(C)C)cc2)c1	9.95% (inactive)
N#Cc1ccc(Cn2cc(C(=O)c3ccco3)c3ccccc32)cc1	21.7% (inactive)
Cc1ccc(Cl)cc1NC(=O)C1CCCN(c2cnccn2)C1 (centres undefined)	-5.58% (inactive)
COc1ccc(Nc2cc(Sc3ccc(OC)cc3)ncn2)cc1	12.3% (inactive)
Nc1[nH]c(=S)nc2nc(-c3ccccc3)c(-c3ccccc3)nc12	-2.36% (inactive)
CCCCSc1nc2ccccc2[nH]1	30.4% (active)
CCN(CC)CCN(C(=O)c1cc(Cl)sc1Cl)c1nc2cc3c(cc2s1)OCO3	11.7% (inactive)
CCn1c(C(O)c2cc(OC)ccc2OC)nc2ccccc21 (centres undefined)	5.8% (inactive)
COC(=O)c1ccc(CSc2ccccc2C)o1	-1.75% (inactive)
CCN(C(=O)COC(=O)/C=C/c1nc2ccccc2s1)C1CCS(=O)(=O)C1 (centres undefined)	-3.69% (inactive)
COc1ccc(N(CC(=O)N2CCCCCC2)S(=O)(=O)c2ccccc2)cc1	4.89% (inactive)
CC1CC(C)CN(C(=O)CSc2ccsc2[N+](=O)[O-])C1 (centres undefined)	25.5% (inactive)
COc1ccc(SCc2noc(C(=O)NCC3CCCO3)c2C(=O)O)cc1 (centres undefined)	-3.22% (inactive)
CC(C)c1nc(-c2ccccn2)no1	22.8% (active)
Cc1cc(C)nc(Nc2ncn[nH]2)n1	-1.33% (inactive)
COc1ccccc1OCc1nc2ccccc2s1	27.4% (active)
CCOC(=O)N1CCN(C(=O)c2cn(C)c3ccc(S(=O)(=O)N(CC)CC)cc3c2=O)CC1	-2.19% (inactive)
CCCCOCCCNC(=O)c1ccccc1OCC	-1.45% (inactive)
CCC(C(=O)NCc1cccnc1)n1nc(C)c2sc3ccccc3c2c1=O (centres undefined)	-10.2% (inactive)
CCCNC(=O)c1ccc(Cl)c(Cl)c1	-2.92% (inactive)
Cc1c(C(=O)N2CCOCC2)[nH]c2ccc(OCc3ccccc3)cc12	0.995% (inactive)
COc1ccc(N2CCN(C(C)=C3C(=O)c4ccccc4C3=O)CC2)cc1	40.7% (active)

SMILES	max response
COc1ccc(CCNC(=O)c2nnc(CS(=O)(=O)c3ccccc3)o2)cc1OC	-0.612% (inactive)
S=C(NCCc1ccccc1)Nc1ccccc1	52.7% (active)
Cc1ccc(S(=O)(=O)N2CCC3(CC2)OCCO3)c(C)c1	-3.35% (inactive)
Cc1cccc(C(=O)NNC(=O)CSc2nnc(C(C)C)n2C)c1	-5.35% (inactive)
CC1CN(CC(=O)NC(C)c2ccccc2)CC(C)O1 (centres undefined)	-1.49% (inactive)
CCOc1ccc(NC(=O)CCS(=O)(=O)c2ccc3c(c2)CCCN3C(=O)CC)cc1	-2.69% (inactive)
COC(=O)c1ccc(Oc2nc(Nc3ccc(F)cc3)nc(N3CCCC3)n2)cc1	0.283% (inactive)
O=C(NCc1ccco1)C1(c2ccc(Cl)cc2)CCCC1	-3.56% (inactive)
O=C(Nc1ccccc1)Nc1nc2ccccc2s1	37.9% (active)
Cc1cccc(C)c1NC(=O)C(Cl)C(=O)c1ccccc1 (centres undefined)	-3.97% (inactive)
O=C(Oc1ccc(-c2nc(-c3ccccn3)no2)cc1)c1ccccc1	31% (active)
N#Cc1ccccc1NC(=O)COc1c(Br)cc(Br)c2cccnc12	-3.08% (inactive)
CCCCCCC12CCC(C(=O)O)(CC1)CC2	-3.19% (inactive)
O=C(CN1CCN(c2ccccn2)CC1)NCc1cccs1	-3.83% (inactive)
FC(F)(F)c1nnc2sc(-c3ccco3)nn12	-1.25% (inactive)
COc1ccccc1N(CC(=O)Nc1ccccc1C(=O)N1CCCC1)S(C)(=O)=O	-4.06% (inactive)
O=C(CCn1c(SCC(=O)c2ccccc2)nc2ccccc2c1=O)NCc1ccc(F)cc1	-3.48% (inactive)
N#Cc1ccc(C(=O)Nc2nc(-c3cccs3)c(C(=O)C(F)(F)F)s2)cc1	0.458% (inactive)
O=C(Nc1ccc([N+](=O)[O-])cc1)OCCc1ccccn1	19% (active)
N#C/C(=C/c1cccc([N+](=O)[O-])c1)c1nnc2n1CCCCC2	-4.02% (inactive)
O=C1CN(C(=O)c2ccccc2F)C(c2ccc(F)cc2)c2cc(F)ccc2N1 (centres undefined)	-4.28% (inactive)
CCOc1ccc2[nH]c(=O)c(CN(CCCO)S(=O)(=O)c3ccc(F)cc3)cc2c1	-6.67% (inactive)
COc1ccc(S(=O)(=O)NC(C)C(=O)Nc2cccc([N+](=O)[O-])c2)cc1 (centres undefined)	5.76% (inactive)
O=C(NNc1ncnc2c1cnn2-c1ccccc1)c1ccco1	9.27% (inactive)

SMILES	max response
COc1cc(OC)c(S(=O)(=O)Nc2ccccc2C(=O)O)cc1S(=O)(=O)Nc1ccccc1C(=O)O	-2.35% (inactive)
Cc1ccc(NC(=O)c2sccc2C)cc1[N+](=O)[O-]	54.5% (active)
Cn1c(SCc2c(F)cccc2Cl)nnc1-c1cnccn1	56.4% (active)
COc1ccc(CNC(=O)/C(C#N)=C/c2cccc(OC)c2OC)cc1	-1.4% (inactive)
COc1ccccc1NC(=S)N1CCN(c2ccc(F)cc2)CC1	-1.91% (inactive)
Cc1ccc2cc(CCNC(=O)c3ccc4c(c3)OCO4)c(=O)[nH]c2c1	-3.03% (inactive)
CCCN(CCC)c1nc2c(C)cccn2c(=O)c1/C=C1/SC(=S)N(Cc2ccco2)C1=O	3.29% (inactive)
CCc1nnc(NC(=O)CCN(c2ccc(C)cc2)S(=O)(=O)c2ccccc2)s1	-1.73% (inactive)
Cc1[nH]c2ccccc2c1C(=O)CN1CCCC(C)C1 (centres undefined)	4.44% (inactive)
N#Cc1c(-c2ccc(F)cc2)cc(C2CC2)nc1SCC(=O)c1cccs1	-0.655% (inactive)
CCn1c2ccccc2c2cc(NC(=O)Nc3ccc([N+](=O)[O-])cc3C)ccc21	1.99% (inactive)
O=C(CSc1nc(C2CC2)nc2ccccc12)Nc1ccc2c(c1)OCCO2	1.1% (inactive)
COc1ccc(NC(=O)c2cn(-c3ccccc3)nc2SC)cc1	15.2% (active)
COc1cc(/C=C/C(=O)O)cc(S(=O)(=O)Nc2ccccc2C(=O)NCCc2ccccc2)c1OC	41.8% (active)
Cc1ccccc1Cn1c2ccccc2c2cnn(CC(=O)NCc3ccco3)c(=O)c21	1.52% (inactive)
O=c1[nH]c2ccc(S(=O)(=O)N3CCCC3)cc2[nH]1	-1.27% (inactive)
N#C/C(=C\c1ccccc1C(F)(F)F)C(=O)Nc1ccccc1F	-2.94% (inactive)
CN(Cc1ccco1)S(=O)(=O)c1nnc(NC(=O)c2ccccc2)s1	26% (inactive)
CC1CCc2sc3nc(N4CCN(CCO)CC4)n4ncnc4c3c2C1 (centres undefined)	22.8% (active)
C[C@H](NC(=O)C1CC(=O)N(c2ccc3c(c2)OCO3)C1)C(=O)NCc1ccco1 (some centres undefined)	1.48% (inactive)
COc1ccc(-n2c(SCC(=O)NCc3ccco3)nnc2-c2c[nH]c3ccccc23)cc1	1.31% (inactive)
CCOC(=O)c1sc(NC(=O)CSc2nc(O)c(Cc3ccccc3)c(=O)[nH]2)nc1C	39.7% (active)
O=C(CCS(=O)(=O)c1cccc2nsnc12)N1CCN(c2ccccc2F)CC1	6.58% (inactive)
CC(=NC1CCN(Cc2ccccc2)CC1)c1c(O)[nH]c(=O)[nH]c1=O	-1.74% (inactive)

SMILES	max response
Cc1cccc(N2CCN(C(=O)c3cnn4c(C(F)F)cc(-c5ccccc5)nc34)CC2)c1C	-1.97% (inactive)
Cc1ccc(NC(=O)CN(C)Cc2ccc(F)cc2)c([N+](=O)[O-])c1	12.6% (active)
CCOc1ccc(NC(=O)C/C(C)=N/NC(=O)Cc2cccs2)cc1	11.9% (inactive)
CC(C)c1ccc2oc(=O)cc(CN3CCN(Cc4ccccc4)CC3)c2c1	-1.81% (inactive)
O=[N+]([O-])c1ccccc1/C=C/CN1CCCC(CO)C1 (centres undefined)	-1.17% (inactive)
CSc1nnc(C2CCCN(CC(=O)Nc3ccccc3N3CCOCC3)C2)n1C(C)C (centres undefined)	-6.84% (inactive)
COc1cccc(OC)c1C(=O)Nc1c(C(=O)N2CCN(c3ccccn3)CC2)oc2ccccc12	-0.82% (inactive)
O=C1COc2ccc(S(=O)(=O)Nc3ccc(OC(F)(F)F)cc3)cc2N1	-6.66% (inactive)
COc1ccccc1-n1cnc2cc(NS(=O)(=O)c3ccccc3)ccc21	33.5% (active)
Cc1ccc(C)c(NS(=O)(=O)c2cc(Br)cnc2N)c1	-1.97% (inactive)
COC(=O)c1ccc(CNC(=O)C2CCC(=O)N(Cc3ccccn3)C2)cc1 (centres undefined)	-0.637% (inactive)
CC1CCN(CC(=O)Nc2nccs2)CC1	-2.21% (inactive)
CCOC(=O)c1c(NC(=S)NC(=O)/C=C/c2cccs2)sc(C)c1C	-0.873% (inactive)
COC(=O)c1ccc(NC(=O)CSc2nc(N)c(NC(=O)c3ccc(Br)o3)c(=O)[nH]2)cc1	9.86% (inactive)
COc1cc2ccccc2cc1C(=O)N(CCN(C)C)c1nc2c(F)cccc2s1	-3.64% (inactive)
Cc1cccc(OCC(=O)NCC(=O)N/N=C/c2ccc(N(C)C)cc2)c1	1.69% (inactive)
COc1ccc(C2C(C(C)=O)=C(O)C(=O)N2c2nccs2)cc1 (centres undefined)	-3.41% (inactive)
COC(=O)[C@@H](Cc1ccccc1)NC(=O)NCCc1ccccc1	6.92% (inactive)
Cc1nn(-c2ccccc2)c(Cl)c1/C=C/C(=O)c1ccc(O)cc1	17% (active)
CCC1CCCCN1C(=O)CSc1nc2c(c(=O)n1C)SC(C)C2 (centres undefined)	0.908% (inactive)
COc1ccc(C2=NS(=O)(=O)N(C)C(C(=O)N3CCCCC3)=C2)cc1	0.248% (inactive)
Cc1ccc(NS(=O)(=O)c2cc3c(cc2C)NC(=O)CO3)cc1	-3.17% (inactive)
